NR1D1 modulator: modulators of human Rev-erb alpha DNA binding. P20393. Rev-erbα–FITC-DNA binding, fluorescence polarization, 90 min. activity, % at 10 µM. actives 0.79% (n = 370,000). AID 1259318;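 active = activity above about 14%, limit read from the data; passing the limit was not always enough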;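 note: 0% = DMSO wells with 35 nM protein and 100% = DMSO wells with 750 nM protein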
ssDAF-12 act: S. stercoralis DAF-12 activation, primary screen; HEK293 ssDAF-12/GRIP1 lit1-tk-luc reporter, luminescence; % of 3 µM dafachronic acid response; activation, % at 6.8 µM; actives 1% (n = 370,000);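 active = activation above the mean over all tested compounds plus 3 SD, cut at about 0.9% in these data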;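 note: 0% = DMSO-only wells and 100% = 3 µM delta7-dafachronic acid wells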
DAX1 inh-1: blocks DAX1 repression of SF-1 activated StAR promoter; HEK293T StAR-luciferase reporter, SF-1/DAX-1 repression relief; inhibition, % at 6.8 µM; actives 1.1% (n = 370,000); AID 652010;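 active = inhibition above the mean over all tested compounds plus 3 SD, cut at about 3.6% in these data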;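 note: 0% = DAX-1 cells with DMSO and 100% = cells lacking DAX-1 with DMSO; higher inhibition means more luminescence from relief of DAX-1 repression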
DAX1 inh-2: inhibitors of human orphan nuclear receptor DAX1 (NR0B1); inhibition, % at 6.75 µM; P51843; actives 0.99% (n = 340,000); HEK293 Gal4-DAX1 luciferase reporter, luminescence;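 active = inhibition above the mean over all tested compounds plus 3 SD, cut at about 4.2% in these data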;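 note: 0% = DAX1-transfected cells with DMSO and 100% = empty-vector control cells with DMSO; inhibition shows as a rise in luminescence from relieved DAX1 repression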
Target sequence (P51843 207-470 limits assumed): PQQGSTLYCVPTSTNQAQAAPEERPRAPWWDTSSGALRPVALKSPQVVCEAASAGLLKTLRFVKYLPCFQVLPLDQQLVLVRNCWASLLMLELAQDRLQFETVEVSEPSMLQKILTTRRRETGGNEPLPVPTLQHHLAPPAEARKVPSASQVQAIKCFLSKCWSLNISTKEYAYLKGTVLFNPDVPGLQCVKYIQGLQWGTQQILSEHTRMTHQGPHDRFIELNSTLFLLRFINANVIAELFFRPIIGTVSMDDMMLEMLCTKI
hcDAF12 agonist: H. contortus DAF-12 activation, primary screen; HEK293 hcDAF-12 lit1-tk-luc reporter, luminescence; 0% DMSO, 100% Δ7-dafachronic acid; activation, % at 6.8 µM; actives 1.4% (n = 370,000);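 active = activation above the mean of all tested compounds plus 3 SD, cut at about 5.5% in these data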;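 note: 100% = response to 3 µM Δ7-dafachronic acid high control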
hgDAF-12 ag: activates the H. glycines DAF-12 receptor ligand-binding domain; HEK293 GAL4-hgDAF12 UAS-luciferase reporter, agonist luminescence; normalized to butyrate control; activation, % at 6.8 µM; actives 1.8% (n = 370,000); AID 687014;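 active = activation above a cutoff set at the mean of all screened compounds plus 3 SD, cut at about 10% in these data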;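 note: 0% = DMSO wells and 100% = sodium butyrate wells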
Starred values were filed as active, the others as inactive; . = not tested or not shown; ! = not active in a repeat. Hits are enriched below; roughly 4.8% of the tested compounds scored in any of these assays.

SMILES | NR1D1 modulator | ssDAF-12 act | DAX1 inh-1 | DAX1 inh-2 | hcDAF12 agonist | hgDAF-12 ag
O=c1c2c3c(sc2nc2n1CCCCC2)C(O)CCC3 (stereo unspecified) | -2 | -1 | 4 | 1 | 2 | 11*
O=C(O)c1cc(N/N=C/c2ccncc2)ccc1Cl | 6 | -1 | 1 | -3 | 0 | 1
FC(F)(F)c1nnc2c(Sc3ccccc3)nc3ccccc3n12 | 0 | 0 | 1 | 0 | 4 | 6
CCCc1nc2c3ccccc3ccn2c1CC1CCCCC1 | -1 | 0 | 1 | . | 6.2* | 6
CC(=O)c1c(-c2ccc(C)cc2)nc2c3ccccc3ccn12 | -2 | 0 | 0 | -1 | 4 | -2
COc1cc(O)c(C(CC(=O)N2CC(C)OC(C)C2)c2ccc3c(c2)OCO3)c(OC)c1 (stereo unspecified) | -3 | -1 | . | . | -2 | -2
Cc1ccc2c(c1)N(CC(=O)NCCc1c[nH]c3ccccc13)C(=O)CO2 | -3 | 0.9* | -1 | 1 | 2 | 1
O=C(NCCCN1CCOCC1)c1ccc2nc(Cc3ccccc3F)oc2c1 | -5 | -1 | 4.2* | 0 | -1 | 1
Nc1c(C(=O)Nc2ccc3c(c2)OCCO3)nnn1Cc1ccc(F)cc1 | -2 | 0 | 4.2* | 0 | 2 | 9
COc1ccccc1OC(=O)c1ccc(S(=O)(=O)N(C)C)cc1 | 0 | -1 | 0 | 5.2* | -1 | 3
O=C(Nc1ccc(N2CCN(c3ccccc3)CC2)c(F)c1)C1CC1 | 4 | 0 | 1 | 1 | 5.8* | 1
CCN(CC)C(=O)O[C@H]1CC[C@@]23CCCN2C(=O)CCC[C@H]3[C@H]1C | 3 | -1 | . | . | -2 | -1
O=C(O)c1ccc(-c2nc(-c3ccc(Cl)cc3)cs2)cc1 | -1 | 0 | 3 | 4 | 5.8* | 13*
Cc1cc(O)ccc1N=Cc1c(C(F)(F)F)[nH][nH]c1=O | 0 | -1 | -1 | 4.4* | 0 | -1
Cc1ccc(C(=O)Nc2nc(=O)[nH]s2)cc1 | 3 | -1 | 0 | 4.4*! | 0 | 1
CCNC(=O)N1C[C@H]2CON(C)[C@H]2C[C@H]1c1ccc(N2CCCCC2)cc1 | -9 | -1 | 0 | . | -1 | 4
Cc1cc(N/C=C(\C#N)S(=O)(=O)c2ccc(Cl)cc2)nc(C)n1 | 7 | -1 | 0 | 4.2* | 0 | 2
CSc1ccc(CN2C(=O)NC3(CCCCC3)C2=O)cc1 | 6 | -1 | 0 | 6.8* | -2 | -2
Cc1ccc(C(=O)C=CC=Cc2ccccc2)cc1 | -1 | -1 | 1 | 4.5* | 0 | 3
S=c1[nH]nc(-c2cc(-c3ccco3)[nH]n2)n1-c1ccccc1Cl | -6 | 0 | 0 | 2 | -1 | 1
Cc1ccc(Nc2nc(CSc3nnc(-c4ccc(F)cc4)n3C)cs2)cc1 | 5 | -1 | 2 | 0 | 4 | 11*
COc1ccccc1CCn1cnc(-c2ccc(Br)cc2)c1CC(C)C | 11 | -1 | 0 | . | -1 | -1
Cc1cc(C)c2[nH]c(O)c(N=NC3=NC(=O)CS3)c2c1 | -6 | 0 | 0 | 4.3* | -2 | 0
Cc1ccc2oc(C(=O)N3CCC(C(N)=O)(N4CCCCC4)CC3)c(C)c2c1 | -2 | 1 | -2 | 0 | 2 | 0
CCN1CCN(c2ccc(NC(=O)c3ccco3)cc2Cl)CC1 | -2 | 0 | 1 | 1 | 1 | 7
SMILES | NR1D1 modulator | ssDAF-12 act | DAX1 inh-1 | DAX1 inh-2 | hcDAF12 agonist | hgDAF-12 ag
Cc1csc(Nc2ccc(C(=O)O)cc2)n1 | 4 | -1 | 0 | 2 | 0 | 0
Cc1ccccc1N1CCN(CCc2nnc3n2CCCC3)CC1 | -2 | . | . | . | . | .
CC(C)Nc1cc(C(C)(C)C)nc2c(-c3ccccc3)cnn12 | 6 | -1 | 1 | 6.0* | 3 | 9
Cn1c(NCc2ccc(Cl)cc2)nc2ccccc21 | 2 | 1.5* | 3 | 1 | 6 | 13*
CC(C)CNS(=O)(=O)CC1NCc2cc3c(cc21)OCO3 (stereo unspecified) | 1 | -1 | -1 | . | -2 | 0
O=C(OCc1ccccc1F)c1cc(S(=O)(=O)N2CCCCC2)ccc1N1CCOCC1 | -2 | -1 | -2 | -1 | -2 | -5
O=c1oc2ccc(Cl)cc2cc1-c1ccccc1 | 11 | 0 | 0 | 1 | 1 | 2
CN(C)S(=O)(=O)c1cccc(NC(=O)c2c[nH]c3ccccc23)c1 | -1 | 1.3* | 0 | -1 | 2 | 3
O=C(Nc1c(-c2ccc(F)cc2)nc2ncccn12)C1CC1 | 1 | -1 | 0 | . | -2 | 2
CCCCN1C[C@@H](COCc2ccccc2)Oc2cc(F)ccc2S1(=O)=O | -2 | -1 | 0 | . | -1 | 10
Cc1ccc2oc(-c3ccc(NC(=O)c4ccncc4)cc3O)nc2c1 | 0 | 0 | 1 | 1 | 0 | 12*
Cc1cccc(-c2ccc3[nH]c4c(c3c2)CCN2C[C@H]3[C@H](C)ON(C)[C@H]3C[C@@H]42)c1 | -6 | -1 | -1 | -1 | 0 | 1
CCCC[C@@H]1C(=O)N2N=Cc3cc4ccccc4cc3[C@H]2N2N=Cc3cc4ccccc4cc3[C@@H]12 | 14 | -1 | -3 | . | 5 | -6
CCC(=O)Nc1ccc2c(c1)C(=O)N(C)[C@@H]1CC[C@@H](CC(=O)NCc3ccc(OC)cc3)O[C@H]1CO2 | -3 | 0 | 1 | . | 0 | 1
Cc1ccc(NC(=O)C2CC2c2ccccc2)c([N+](=O)[O-])c1 (stereo unspecified) | 5 | -1 | 1 | 6.0* | 2 | 5
CC(C)Cc1cc(C(=O)Nc2ccc(F)cc2F)no1 | 2 | -1 | 3.9* | 1 | 1 | 12*
O=C(O)CSCc1nc2scc(-c3ccccc3)c2c(=O)[nH]1 | -1 | -1 | 0 | 5.8* | -1 | 3
O=C(Nc1c(F)cc(F)cc1Br)c1cc(S(=O)(=O)N2CCN(c3ccccn3)CC2)ccc1F | 0 | -2 | -2 | 4.7* | -3 | -1
O=C(Nc1ccccc1C(=O)NC1CCCC1)NC1CCCC1 | -5 | -2 | 0 | 5.8* | -2 | 1
COC(=O)C1=C(C)N(Cc2ccccc2C(F)(F)F)C(=NCc2ccc(C(F)(F)F)cc2)NC1c1ccccc1 (stereo unspecified) | -4 | -1 | 3 | . | 3 | 2
CC1(C)CC(=O)C=C(c2ccc(COC(=O)c3ccc(Br)cc3)cc2)C1=O | 3 | -1 | 0 | . | -2 | 3
CC(NC(=O)CN1C(=O)NC2(CCCCC2)C1=O)c1ccc(S(N)(=O)=O)cc1 (stereo unspecified) | 6 | -1 | 3.9* | -1 | 1 | 0
CC(C)c1ccc(NC(=O)Nc2nc(CN)cs2)cc1 | 0 | -1 | 2 | . | 1 | 12*
CCCC[C@H]1C2CC(OC(=O)Nc3ccccc3C(F)(F)F)C(C2)[C@H]2CCCCN21 (stereo partly specified) | -4 | -1 | 0 | . | -2 | 2
